Source: PubChem BioAssay
Shown are actives, neighbours in structure and some others; about 7.3% of the full set was active somewhere.
ELG1 genotoxic: inducers of genotoxicity in HEK293T ELG1-luciferase cells | HEK293T ELG1-luciferase reporter, luminescence, 16 h | Potency, µM (highest dose often 46 µM), without a hit: at the top dose activity change, positive = activation, most hits filed as activators | 330,000 compounds, 1.3% hits; note: % of control where 0% means no effect; nearly all actives have a fitted effect of over 60% in size
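Genotoxic stress is detected as increased luminescence from luciferase-tagged ELG1 in HEK293T cells, measured with ONE-Glo after a 16 hr treatment at 37 °C.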
p53 reactivator: restores transcriptional activity of mutant p53 | H1299 p53-A138V BP100-luciferase reporter, luminescence, 24 h | 320,000 compounds, 0.063% hits | Potency, µM (top dose mostly 92.2 µM), for inactives: at the top dose activity change, positive = activation, hits mostly activators; note: % of control where 0% means no effect; nearly all actives have a fitted effect of over 45% in size
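p53-null H1299 cells stably carrying temperature-sensitive p53-A138V and a BP100-luciferase reporter were pinned with compounds (4-point, 1:5 series) and held 24 hrs at 37 deg C. Luminescence was read 10 min after detection reagent.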
FLuc counter: firefly luciferase modulation, counter-screen for miR-21 project. P08659. purified FLuc, Km substrates, luminescence inhibition. Potency, µM (doses to about 57.5 µM), for the others: at the top dose activity change, negative = inhibition, most hits filed as inhibitors. 360,000 compounds, 6.9% hits. AID 588342;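 note: plate controls were vehicle for no effect and reference inhibitor for full effect; nearly all actives have a fitted effect of over 55% in size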
Target sequence (P08659 whole entry, looked up): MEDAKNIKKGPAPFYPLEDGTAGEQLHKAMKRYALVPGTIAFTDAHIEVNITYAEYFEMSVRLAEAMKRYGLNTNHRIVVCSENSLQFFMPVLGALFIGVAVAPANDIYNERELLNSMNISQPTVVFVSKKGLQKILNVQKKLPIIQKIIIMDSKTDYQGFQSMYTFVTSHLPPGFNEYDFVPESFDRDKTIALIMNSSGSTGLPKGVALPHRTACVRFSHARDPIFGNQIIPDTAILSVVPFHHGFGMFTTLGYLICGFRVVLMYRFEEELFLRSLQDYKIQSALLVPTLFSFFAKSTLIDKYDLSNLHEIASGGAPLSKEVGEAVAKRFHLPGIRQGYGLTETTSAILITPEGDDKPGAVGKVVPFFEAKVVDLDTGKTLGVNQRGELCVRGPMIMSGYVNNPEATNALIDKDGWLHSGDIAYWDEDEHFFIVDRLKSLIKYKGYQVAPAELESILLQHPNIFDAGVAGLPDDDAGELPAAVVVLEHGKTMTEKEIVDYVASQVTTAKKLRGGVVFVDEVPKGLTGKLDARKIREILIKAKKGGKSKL
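Biochemical qHTS of compounds, final roughly 60 µM downward over six points, against 10 nM purified firefly luciferase using Km concentrations of substrates (10 uM D-luciferin, 10 uM ATP) in Tris acetate pH 7.5 buffer; luminescence output.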
NPC1 promoter act: activators of NPC1 promoter; Potency, µM (series often up to 9.22 µM), for the others: at the top dose activation, usual class: activators; AID 485313; 320,000 compounds, 2.4% hits; Huh7 NPC1 promoter luciferase reporter, 24 h; note: % of control where 0% means no effect; nearly all actives have a fitted effect of over 60% in size
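Compounds in DMSO were transferred onto Huh7 NPC1-luciferase reporter cells pre-incubated 2 h; after 24 h at 37 °C, Amplite reagent was dispensed and luminescence recorded 10 min later.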
SMN2 splice enh: enhancers of SMN2 splice variant expression. AID 1458. HEK293 SMN2-luciferase splicing reporter, luminescence, 30-36 h. Potency, µM (highest dose often 46.1 µM), for the others: at the highest dose activity change, positive = activation, hits mostly activators. 210,000 compounds, 2.8% hits; note: % of control where 0% means no effect; nearly all actives have a fitted effect of over 55% in size
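qHTS luciferase splicing reporter: luminescence rises when SMN2 exon 7 is included in transfected HEK293 cells. Compound exposure lasted 30-36 h at 37C, with 4.5 mM final sodium butyrate as control, followed by a ONE-Glo read.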
Rab9 prom act: activators of Rab9 promoter. Potency, µM (series often up to 9.22 µM), without a hit: at the highest dose activation, negative = inhibition, hits mostly activators. Huh7 Rab9 promoter-luciferase reporter, luminescence, 24 h. 320,000 compounds, 2.8% hits. AID 485297; note: % of control where 0% means no effect; nearly all actives have a fitted effect of over 60% in size
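Rab9 promoter-driven luciferase in stably transfected Huh7 cells; 1500 cells/well rested 2 h, exposed to compound in DMSO for 24 h at 37 °C, 5% CO2. Luminescence read 10 min after adding luciferase reagent at ambient temperature.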
* marks the source's active call; other numbers are inactive results; ? = inconclusive; · = no result shown; [ ] = dose if it differs, or a comment. Calls come from the whole dose curve; as a rule, active = well fitted curve in the direction sought with a large enough effect; inconclusive = small, poorly fitted or top-dose-only effect, or another doubt; inactive = no such curve, though single readings can be large; an effect the other way counts as inactive or inconclusive. Potency is the fitted concentration of half-maximal effect.

SMILES | ELG1 genotoxic | p53 reactivator | FLuc counter | NPC1 promoter act | SMN2 splice enh | Rab9 prom act
CN(C)c1ccnc2sc(C(=O)c3ccc(Br)cc3)c(N)c12 | -2% | -3% | ? | ? | 22µM* | ?
CCOc1ccc(C(=O)N2CCc3ccccc32)cc1 | ? | · | 15µM* | 3.5µM* | · | 0.89µM*
Cc1cccc(NC(=O)c2cc(-c3cc(Cl)ccc3O)n[nH]2)c1 | 18% | ? | ? | 2.2µM* | · | ?
O=C(Cc1ccccc1)N/N=C/c1cccnc1 | 2% | -4% | 3% | 1% | · | 1%
Oc1ccc(/C=N/N2CCCCC2)c(O)c1O | -6% | -10% | ? | -3% | · | 0%
CNc1ccc(Br)cc(C(=O)/C=C/c2ccc(OC)cc2OC)c1=O | -4% | -4% | 12µM* | 4% | -68% | 4%
Cc1oc2ccc(O)cc2c1C(=O)c1ccc(Cl)cc1 | -2% | 21% | ? | 0% | -21% | 17%
CC(C)C(=O)Nc1cccc(-c2cnc3ccccc3n2)c1 | ? | 6% | 15µM* | ? | -7% | ?
COc1ccc2c(c1)c1c(C)c3cnccc3c(C)c1n2CCCN | · | · | · | · | -1%[9.22 µM] | ·
C/C(=N\NC(=O)c1c(Cl)cnn1C)c1cccc(NC(=O)C(C)C)c1 | -3% | -6% | ? | -3% | -10% | -7%
O=C(Cc1ccc(Cl)cc1)NCC(c1cccs1)S(=O)(=O)c1ccc(F)cc1 (stereo not drawn) | · | · | -11% | · | · | ·
COc1ccc(CNC(=O)C2CCN(S(=O)(=O)c3c(C)noc3/C=C/c3cccs3)CC2)cc1 | · | · | 4% | · | 0% | ·
COc1ccc(N=C2C(=O)Nc3ccc(C)c(Br)c32)cc1 | 3% | · | 8.5µM* | -4% | · | -7%
Cc1ccc(NC(=O)C(NCc2ccccn2)c2ccccc2)cc1 (stereo not drawn) | 20% | ? | 17µM* | 3% | -13% | 2%
Cn1c(-c2ccccc2)c(/C=N/NC(=O)c2ccc(O)cc2)c2ccccc21 | ? | 21% | 0.95µM* | ? | · | ?
COCCn1c(=O)c(-c2ccc(Cl)cc2)nc2cncnc21 | · | · | · | · | -3% | ·
CCOc1ccc(S(=O)(=O)/N=C(/Nc2ccc(OC)cc2)c2ccccc2)cc1 | 6% | 3% | -2% | 12% | · | 9%
Cc1nc2ccc3nc(NC(=O)C4COc5ccccc5O4)sc3c2s1 (stereo not drawn) | 1% | -2% | -1% | -1% | 5% | -4%
Nc1nn(-c2ccccc2)nc1C(=O)OCc1ccccc1F | 6% | ? | 17µM* | 1% | 15% | 15%
Cc1cc(=O)oc2cc(O)c(CN(C)CC(=O)O)cc12 | · | · | · | · | 12%[9.22 µM] | ·
CCOc1ccc(/C=C2\SC(=S)N(CC(=O)Nc3ccccn3)C2=O)cc1 | 10% | 15% | 21µM* | 14% | · | 26%
COc1cc(-c2noc(-c3ccc(N4CCN(C)CC4)c([N+](=O)[O-])c3)n2)cc(OC)c1OC | · | · | -7% | · | · | ·
O=C(NC1CC1)c1ccc(Cn2c(SCc3ccc(F)cc3)nc3cccnc32)cc1 | · | · | 1.7µM* | · | · | ·
C1=C(c2ccc(-c3ccccc3)cc2)Nc2ncnn2C1c1ccco1 (stereo not drawn) | 10% | ? | 21µM* | 2.8µM* | 24% | 3.2µM*
COc1cccc(N2CC(NC(=O)/C=C\c3ccc4c(c3)OCO4)CC2=O)c1 (stereo not drawn) | · | · | -5% | · | · | ·
SMILES | ELG1 genotoxic | p53 reactivator | FLuc counter | NPC1 promoter act | SMN2 splice enh | Rab9 prom act
CCN=C1S/C(=C\c2sccc2C)C(=O)N1CC | ? | ? | 12µM* | ? | 24% | ?
Cc1ccc(NS(=O)(=O)c2cccc(C(=O)N/N=C/c3c(C)nn(-c4ccccc4)c3N3CCCC3)c2)c(C)c1 | -7% | -10% | 5% | -4% | -17%[1.84 µM] | -3%
CCS(=O)(=O)N1CCCc2cc(C(=O)Nc3cccc(C(C)=O)c3)ccc21 | · | · | -6% | · | · | ·
O=C(NC(=O)N1CCN(c2ccccc2)CC1)c1ccc(Cl)cc1 | ? | ? | 27µM* | 1% | 13µM* | 20%
N#CCn1nnc(-c2ccc3c(c2)OCO3)n1 | ? | 16% | ? | 9% | · | 10%
CN(C)c1ccc(C(=O)N=c2sccn2C)cc1[N+](=O)[O-] | 9.2µM* | ? | 9.5µM* | 2.2µM* | · | 3.2µM*
O=C(Cn1cnc2c(NCc3ccccc3)ncnc21)NCCCc1ccccc1 | -1% | -3% | · | · | · | ·
O=C(c1cc2cc([N+](=O)[O-])ccc2oc1=O)n1cccn1 | -2% | 1% | -3% | -4% | 0% | 4µM*
O=C(NCc1ccc(Cl)cc1)C1CCN(S(=O)(=O)c2ccc3c(c2)CCCN3C(=O)C2CCC2)CC1 | · | · | 0% | · | · | ·
COc1nc(-c2ccccc2)nnc1-c1ccccc1 | 8.2µM* | 1% | 5.4µM* | ? | 13µM* | 3.2µM*
CCOC(=O)CCc1c(C)c2ccc(OCC)c(C)c2oc1=O | 10% | 3% | 12µM* | 2% | -6% | -8%
Cc1nc2ccc(NC(=O)c3ccc4ccccc4n3)cc2s1 | ? | 3% | 6µM* | 2.8µM* | 35µM* | 3.5µM*
O=[N+]([O-])c1ccccc1NCCNc1ncc(C(F)(F)F)cc1Cl | 10% | 30% | -17% | 8% | ? | 25%
O=C(Nc1ncn[nH]1)c1ccc(Cl)cc1Cl | -1% | -1% | -10% | -2% | 3% | 16%
O=C1N=C(N2CCCCC2)S/C1=C/C1=Cc2ccccc2OC1 | ? | 0% | 2.4µM* | 12% | 9% | 20%
O=C(O)C(=Cc1ccc(-c2ccccc2)cc1)C(=O)O | · | · | · | · | -10%[9.22 µM] | ·
COc1ccccc1CC(=O)Nc1cc2oc3ccccc3c2cc1OC | 2% | -1% | -19% | 2% | -29% | 3%
CC(C)(C)S(=O)(=O)c1cnc(N2CCCCC2)nc1N | 1% | 2% | -11% | 9% | · | 12%
Cc1nc(S/C(=C/c2ccc(-c3cc(Cl)ccc3C)o2)C(=O)O)n[nH]1 | 1% | -1% | 27µM* | -6% | · | 0%
C[C@@H]1C=C[C@](Cc2ccccc2)(C(=O)NCC2CC2)N1C(=O)c1ccccc1 | 10% | ? | ? | 7% | ? | 20%
COc1ccccc1C(=O)NC(C)c1nc2ccccc2[nH]1 (stereo not drawn) | -1% | -9% | 0% | -2% | -10% | -6%
Cc1ccc2cc(/C=C3\N=C(c4ccccc4)OC3=O)c(N3CCOCC3)nc2c1 | 0% | -11% | 1% | 1% | -1% | -3%
CCCCOc1ccc(S(=O)(=O)Nc2cccc(-c3ccc(N4CCOCC4)nn3)c2)cc1 | · | · | 13µM* | · | · | ·
